# Source: ChEMBL document CHEMBL4513216, “Probing the Open Global Health Chemical Diversity Library for Multistage-Active Starting Points for Next-Generation Antimalarials” (ACS Infect Dis, 2020)
# Among all 69,000 compounds or so, about 8,600 (12%) showed an effect of 50% or more. Many of the other results were omitted from the sample, so strong results are more common in it than they were.
# System: Plasmodium berghei
# Test: Screen against P. berghei liver stage (PbLuc), transformed with Luciferase, at 10uM
# Format: functional, HepG2
# Conditions: tested at 10 uM
row,Compound,INHIBITION [%]
1,O=c1ccc2c(n1CCN1CCCC1)CCN(Cc1ccoc1)CC2,8.47
2,CCNC(=O)CNCc1c(C(C)C)nn(C)c1N1CCOCC1,11.35
3,Cn1cc(C2CCCN2C(=O)CCn2c(=O)oc3ccccc32)cn1 (configuration not stated),-13.7
4,COC1C[C@@H]2CN(C(=O)c3cccc4c3OCCO4)C[C@@H]2C1 (some centres not stated),40.625
5,c1ccc(COC[C@H]2CC[C@H]3[C@H](CCN3Cc3cccnc3)O2)nc1,29.9
6,CN(CCc1ccccn1)C(=O)CCC1CCCN(c2cnccn2)C1 (configuration not stated),27.6
7,c1cncc(CN2CCc3ncnc(C4CC4)c3CC2)c1,6.72
8,O=C(CC1CCCC1)N1CCC2(CCN2Cc2ccc(F)cc2)C1 (configuration not stated),-43
9,Cc1ccc(CC(=O)N2CC[C@@H]3NC(=O)CC[C@@H]32)cc1,58.5
10,CN1CC2(CCN(C(=O)c3ccc4c(=O)n(C)cnc4c3)C2)OC1=O (configuration not stated),88.2
11,CCOC(C)c1nccn1Cc1c(C)noc1C (configuration not stated),3.19
12,CNC(=O)[C@@H]1C[C@H]2CN(c3ncccn3)C[C@H]2N1C(C)C,24.6
13,Cc1ccc(OC2(C(=O)NC(C)Cc3ccsc3)CCNCC2)cc1 (configuration not stated),-8.75
14,Cc1ccc(=O)n(CC(=O)N(C)Cc2csc(-c3cccs3)n2)n1,5.23
15,CCc1ncnc2c1CCN(C(=O)c1ccccn1)CC2,-0.813
16,CCN1CCN(c2ccc(C(=O)NCc3cc(C)no3)cc2F)CC1,11.7
17,Cc1cccc(OCC(=O)N(Cc2ccncc2)C2CC2)c1,31.3
18,Cc1nc(CN2CCCC(Cn3cncn3)C2)no1 (configuration not stated),34.7
19,CCc1nn(-c2cc(Oc3cc(C)ccc3C)ncn2)c(N)c1C#N,57.8
20,C[C@@H]1CN(Cc2cccnc2)C[C@]12CCN(CCN1CCCC1)C2=O,37.1
21,O=C(Cc1ccsc1)N1C[C@@H]2COC[C@]2(COCc2cccnc2)C1,30.3
22,CCC(NC(=O)C1CCN(S(C)(=O)=O)CC1)c1ccc(OC)c(C)c1 (configuration not stated),23.5

row,Compound,INHIBITION [%]
1,CC(=O)NCC1CCN(C(=O)c2ccc(Sc3ccccn3)cc2)CC1,14.4
2,Cc1cccc(CN2CCCC3(CCN(C4CCSCC4)C3)C2=O)c1 (configuration not stated),39.9
3,CN(C)CCNc1ccc(-c2nc(COc3ccccc3)no2)cn1,56.5
4,Cc1ccc(C(=O)NC2CCN(S(C)(=O)=O)CC2)c(=O)[nH]1,47.7
5,Cc1ccc(CN2Cc3c(C(=O)N4CCN(C)CC4)nn(C)c3C2)s1,3.25
6,NC(=O)CN1CCC(C(=O)NCCc2nc(-c3ccccc3)cs2)CC1,-53.6
7,Cc1nn(C)c2nc(C3CC3)c(Cl)c(C(=O)O)c12,23.4
8,O=C1CCC(=O)N1c1nn(Cc2c(F)cccc2Cl)cc1Cl,24.8
9,CCN(CC)Cc1cn2c(n1)CN(C(=O)c1cnccn1)CC2,37
10,CCc1c(C)sc2ncnc(N3CCN(C4CCOCC4)CC3)c12,4.15
11,Cn1cc(CN2CCCCC2c2ccc(-c3cccc(Cl)c3)nc2)cn1 (configuration not stated),57.3
12,CCN(Cc1nonc1C)C(=O)Cn1nc(C(F)(F)F)cc1C,44.35
13,CCc1noc(C(C)N2CCC(N3CCCCC3)CC2)n1 (configuration not stated),44.1
14,Cc1cc(C)c(CCNC(=O)CN2CCCN(C(N)=O)CC2)c(C)c1,66.6
15,CC(C)c1nccn1C(C)C(=O)N1CCN(c2ccccc2Cl)CC1 (configuration not stated),64.6
16,CC(NCc1cccc(S(=O)(=O)N(C)C)c1)c1cccnc1 (configuration not stated),21.9
17,CCCc1nc(N2CCCN3CCC[C@H]3C2)c2cnn(C)c2n1,27.7
18,COc1ccccc1C(=O)Nc1c(F)c(C(=O)NCCC(C)C)nn1C,57
19,CCC(NC(=O)c1nn(C)cc1C(=O)O)c1ccccc1 (configuration not stated),15.9
20,Cc1cc(C)c(S(N)(=O)=O)cc1C(=O)NCC1Cc2ccccc2O1 (configuration not stated),-9.82
21,Cc1cccc(N2CC[C@@H]3[C@@H](CO[C@H]3CNS(C)(=O)=O)C2)n1,-39.4
22,O=C(NCC(CO)Cc1ccc(Cl)cc1)c1ccncc1F (configuration not stated),-11.1

row,Compound,INHIBITION [%]
1,CCc1nnsc1C(=O)NCc1nnc2n1CCC2,60
2,Cc1nn(C)c(C)c1C(=O)NCc1cc(N(C)C)nc2ccccc12,-21.1
3,O=C(NCCCn1cccn1)N1CCCC1c1ccncc1 (configuration not stated),9.3
4,CC(C)Cc1cc(NC(=O)c2ccccn2)n(C)n1,37.4
5,Cc1nccn1CC1CCN(C(=O)c2cccs2)CC1,14.2
6,Cc1nc(C2CCCN2Cc2cc(Cl)c3c(c2)OCCCO3)no1 (configuration not stated),52.2
7,O=C(NCCO)c1sc2ncccc2c1C1CNCCO1 (configuration not stated),9.98
8,CC1CN(C(=O)CN(Cc2ccccc2Cl)C2CCCC2)CCO1 (configuration not stated),-0.219
9,CCOCc1cccc(S(=O)(=O)Nc2ccn(CC)n2)c1,18.4
10,Cc1nc(C)n(CC2CCCN(c3ncnc4[nH]ccc34)C2)n1 (configuration not stated),5.13
11,OC1COCCN(Cc2cc(-c3ccccc3OC(F)(F)F)no2)C1 (configuration not stated),-26.1
12,CN(C)C(C(=O)N1CCSCC1)c1ccccc1F (configuration not stated),32.8
13,Cc1nn(C)c(NC(=O)C2SCCc3ccccc32)c1C (configuration not stated),74
14,O=S(=O)(NCC1COc2ccccc2C1)N1CCOCC1 (configuration not stated),18.6
15,CCN1CCN(c2ncc(-c3cc(C)no3)c(-c3ccco3)n2)CC1,11.5
16,Cn1cc(CN2CC[C@H]3O[C@H](C(=O)NC4CC4)CC[C@H]32)c2ccccc21,66.8
17,Cn1cc(CCNCc2cc(Cl)c3c(c2)OCCO3)cn1,-9.4
18,CCCN(Cc1cnn(C)c1)S(=O)(=O)c1cccc(F)c1C#N,-43.6
19,CCCS(=O)(=O)N1CCc2c(COCC)cncc2C1,33
20,O=C(O)[C@]12CCCN(Cc3cccs3)C[C@H]1CN(c1ncccn1)C2,-7.24
21,Cc1nccn1C1CCCN(C(=O)CCNc2ncccn2)C1 (configuration not stated),5.03
22,COCc1noc(CCC(=O)c2ccc3c(c2)OCCO3)n1,-41.4

row,Compound,INHIBITION [%]
1,COc1ccc(Cn2c(CCc3c(C)n[nH]c3C)n[nH]c2=O)cc1,-5.08
2,CC(=O)NCc1cc2n(n1)CCN(Cc1cccc(Cl)c1Cl)C2,-26.8
3,Cn1cc(CCC(=O)N2CCN(Cc3ccncc3)CC2)cn1,27.1
4,CCCn1c(C)c(CC(=O)NCCOC)c2c1CC(C)(C)CC2=O,-3.72
5,CCO[C@@H]1CC[C@H]2[C@H]1OCCN2Cc1ccoc1,35.8
6,Cc1c(C(=O)N2CCCC(n3cncn3)C2)cnn1C (configuration not stated),1.75
7,CC(Cn1cccn1)NC(=O)NCc1cccnc1OC(C)C (configuration not stated),11.2
8,C[C@@H]1CN(CC(C)(C)N2CCCCC2)C[C@@]1(O)C1CC1,31.7
9,CS(=O)(=O)N1CCCC(c2nc(-c3ccccc3)c[nH]2)C1 (configuration not stated),50.4
10,Cc1csc2c(C3CCCN(C(=O)CCCn4cncn4)C3)nc(C)n12 (configuration not stated),-1.16
11,O=C(N1CCCC1)N1CCC2(CCCN(CCOc3ccccc3)C2)C1 (configuration not stated),69.9
12,CSCC[C@H](NC(C)=O)c1nc(CCc2ccccc2)n[nH]1,-47.9
13,O=C(Cc1c(F)cccc1Cl)Nc1cc(N2CCCC2)ncn1,-27.8
14,CN1CCC(Cc2nc(-c3ccnn3C)n(Cc3ccccc3)n2)CC1,64.6
15,CN(CC1(CO)CCC1)c1nc2c(c(=O)[nH]1)Cc1ccccc1OC2,57.8
16,COc1ccc(C)cc1NC(=O)Nc1cnc(N2CCN(C)CC2)nc1,38.7
17,CN(CC(=O)N1CCOCC(CO)C1)Cc1ccccn1 (configuration not stated),19.5
18,CN(C)C(=O)CN1CCC2(CCN(C(=O)N(C)C)CC2)C1=O,-19.6
19,COc1ccc(N2CCN(C(=O)CCn3nnnc3C)CC2(C)C)cc1,-34.8
20,CCc1nc(C)c(C(=O)NCCn2nc3ccccn3c2=O)s1,-11
21,c1ccc(N2CCCC2)c(NCc2ccncc2)c1,75.7
22,Cc1ccc(-c2ncc(C(=O)NS(C)(=O)=O)s2)c(C)c1,-2.53

row,Compound,INHIBITION [%]
1,COc1cc(N2CC[C@@H]3[C@@H](CC2)OCCN3CC2CC2)ncn1,81
2,c1ccc(CN2CCCC3(CCN(CC4CCCO4)CC3)C2)nc1 (configuration not stated),62
3,COCCC(C)NCc1ccccc1-n1ccnc1 (configuration not stated),15.2
4,CC(C)(C)CCNC(=O)c1ccc(Cl)c(NS(C)(=O)=O)c1,-3.81
5,CCCS(=O)(=O)N1CCN(c2ccc3nnc(CC)n3n2)CC1,-37.2
6,CCOCCN1CCN(c2ccc(C#N)cn2)CC1,45.4
7,O=C(c1ccc(Cn2cnnn2)cc1)N1CC[C@H](CO)[C@H](O)C1,22.5
8,COCC(=O)NC(c1ccc(Cl)cc1)C(F)(F)F (configuration not stated),-21.8
9,CC(=O)NCCNC(=O)C1(N2CCCCC2)Cc2ccccc2C1,-46.4
10,CN(C)C(CNC(=O)c1[nH]nc(C2CC2)c1Br)C1CC1 (configuration not stated),-4.15
11,COc1cccc(OCC(=O)N2CCOc3ccncc32)c1,-28.9
12,CCNc1cc2c(nn1)CCN(C(=O)c1ccnc(N(C)C)c1)C2,4.59
13,c1ccc2c(c1)CC(CNCc1ccncc1)(N1CCCCC1)C2,12.3
14,Cc1cnn(C2CN(CC(O)c3ccccc3)C2)c1 (configuration not stated),29
15,c1cc(CN2CCO[C@H]3[C@H](OCCN4CCCC4)CC[C@@H]32)co1,48
16,Cc1cnn(CC(=O)N2CCC(Nc3ccc(C)nn3)CC2)c1,39.95
17,CCCN1CCCC2(CCN(S(=O)(=O)c3cc(C)nn3CC)C2)C1=O (configuration not stated),21.2
18,CS(=O)(=O)NCCCNCc1cc(F)ccc1Br,30.2
19,CCCN1CCN(Cc2cc3cc(OCC)ccc3[nH]c2=O)CC1,6.67
